Sampled rows, rich in hits. Any-hit rate of the full collection: about 2.3%.
HttQ103 aggreg: reduces HttQ103-GFP aggregates in PC12 cells. 1.1% of 220,000 active. PC12 HttQ103-GFP aggregates, Acumen cytometry, 40 h. Potency, µM (series often up to 46.1 µM), inactives show at the highest dose activity change, negative = inhibition, actives largely listed as inhibitors; note: potency is the fitted concentration of half-maximal effect; % is set by controls: 0 for no effect and ±100 for the full control effect; nearly all actives have a fitted effect of over 60% in size
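Aggregates are detected as GFP objects 1–25 µm with signal 6 STDEV over background in lysates of induced PC12 cells. These carry Huntingtin exon 1 with 103 glutamines fused to GFP under an ecdysone promoter; compounds titrated.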
VDR inhibitor: blocks the human vitamin D receptor. P11473. VDR-SRC2-3 peptide fluorescence polarization, 2 h. Potency, µM, for inactives: max response, negative = inhibition, usual class: inhibitors. 0.93% of 400,000 active. AID 504847; note: potency is the fitted concentration of half-maximal effect; % is set by controls: 0 for no effect and ±100 for the full control effect
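Compounds are added to VDR with labelled SRC2-3 coactivator peptide and held 2 h at room temperature. Inhibition of the VDR–peptide interaction is then read as a change in fluorescence polarization.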
HTT cytoprotect: cytoprotection in Huntington HTT-Q103 PC12 cell model; PC12 HTT-Q103 induced, cytoprotection, ATP luminescence, 40 h; Potency, µM (series often up to 56.4 µM), inactives show cytoprotection (ATP increase), hits mostly activators; 0.14% of 230,000 active; AID 1471; note: potency is the fitted concentration of half-maximal effect; % of control where 0% means no effect; nearly all actives have a fitted effect of over 45% in size
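PC12 cells with ecdysone-inducible HTT exon 1 Q103-GFP, induced with 100 nM tebufenozide and co-treated with library compounds in a dose series (1536-well, 1500 cells/well). Cytoprotection read as ATP content by ATPlite luminescence.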
GoLoco inh red: RGS12 GoLoco-Gai1 interaction inhibition | Gai1:RGS12 GoLoco peptide FP, rhodamine, 10 min | Potency, µM (top dose mostly 61.6 µM), without a hit: at the top dose activity, negative = inhibition, usual class: inhibitors | 0.44% of 230,000 active | AID 880; active = well fitted inhibition curve with a large enough effect, not every such curve was filed as active; inactive = no such curve, though single readings can be large or run the other way; note: potency is the fitted concentration of half-maximal effect; % is set by controls: 0 for no effect and ±100 for the full control effect; nearly all actives have a fitted effect of over 30% in size
Target sequence (P63096 whole entry, looked up): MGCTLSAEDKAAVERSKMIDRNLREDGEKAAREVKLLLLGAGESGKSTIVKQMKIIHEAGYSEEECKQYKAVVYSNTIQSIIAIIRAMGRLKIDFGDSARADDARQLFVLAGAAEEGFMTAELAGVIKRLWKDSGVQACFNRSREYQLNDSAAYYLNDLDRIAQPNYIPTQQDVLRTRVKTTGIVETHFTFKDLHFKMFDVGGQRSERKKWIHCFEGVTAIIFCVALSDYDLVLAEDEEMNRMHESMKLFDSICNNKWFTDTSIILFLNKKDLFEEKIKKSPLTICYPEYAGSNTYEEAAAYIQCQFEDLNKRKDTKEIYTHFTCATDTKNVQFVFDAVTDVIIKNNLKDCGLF
Coupling enz: counter-screen for Giardia aldolase inhibitors: coupling enzyme system. coupling enzyme system counterscreen, AmpLite Red fluorescence. activity change, negative = inhibition, % at 58.2 µM, hits read low. 0.67% of 290,000 active; in the data active = activity change below about -30%; note: % is set by controls: 0 for no effect and ±100 for the full control effect
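Counterscreen of the coupled detection system alone, without aldolase: glyceraldehyde-3-phosphate coupling enzymes plus AmpLite Red readout. Compounds at 57.5 uM final, 10 min RT preincubation, 20 min RT reaction, fluorescence 525/598 nm.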
KDM4E inh: JMJD2E (human) inhibition. 1.6% of 230,000 active. Potency, µM (titrated, usually from 57.1 µM), inactives show at the top dose activity change, negative = inhibition, usual class: inhibitors. JMJD2E catalytic domain, FDH-coupled NADH fluorescence (FDH is formaldehyde dehydrogenase). AID 2147. B2RXH2; active = well fitted inhibition curve with a large enough effect, not every such curve was filed as active; inconclusive = small, poorly fitted or top-dose-only effect, or another doubt; inactive = no such curve, though single readings can be large or run the other way;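 note: potency is the fitted concentration of half-maximal effect; 0% = wells with enzyme and -100% = buffer wells without enzyme; nearly all actives have a fitted effect of over 50% in size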
Target sequence (B2RXH2 1-337 limits assumed): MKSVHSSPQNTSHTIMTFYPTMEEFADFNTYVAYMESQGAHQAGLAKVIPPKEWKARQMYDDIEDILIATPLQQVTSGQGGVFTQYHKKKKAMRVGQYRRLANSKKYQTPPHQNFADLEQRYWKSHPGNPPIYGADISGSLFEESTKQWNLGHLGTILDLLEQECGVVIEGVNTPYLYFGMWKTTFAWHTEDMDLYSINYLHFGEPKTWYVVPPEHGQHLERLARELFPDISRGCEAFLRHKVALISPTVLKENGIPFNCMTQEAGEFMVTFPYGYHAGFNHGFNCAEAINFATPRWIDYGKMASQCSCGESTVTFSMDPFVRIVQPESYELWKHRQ
* hit, by the source's call; ? = inconclusive; . = no result shown; ! = a repeat was not active; [ ] = dose if it differs, or a comment. Unless noted, calls come from the whole dose curve; as a rule, active = well fitted curve in the direction sought with a large enough effect; inconclusive = small, poorly fitted or top-dose-only effect, or another doubt; inactive = no such curve, though single readings can be large; an effect the other way counts as inactive or inconclusive.

SMILES	HttQ103 aggreg	VDR inhibitor	HTT cytoprotect	GoLoco inh red	Coupling enz	KDM4E inh
CCCc1cc(-c2n[nH]c(C)c2-c2ccc(C(=O)OCC)o2)c(O)cc1O	-26%	-5%	2%	18%	-34*	?
CCc1nc2cc(Cl)c(Cl)cc2nc1CC	8%[9.22 µM]	-9%	10%[10 µM]	2%	6	3%
COc1cccc(CNC(=O)c2ccccc2NC(=O)C2=C(C)OCCS2)c1	.	12%	.	.	.	.
CCN(CC)c1ccc(/C=C2/C(=O)ON=C2C)cc1	-1%	?	7%[10 µM]	100%	-1	5%
O=C(CSc1ccccn1)N/N=C/c1cc([N+](=O)[O-])ccc1O	-30%[9.22 µM]	-7%	-12%[10 µM]	-1%	10	13µM*
Cc1sccc1C1C(C#N)=C(N)SC(N)=C1C#N	13%	.	5%[1.9 µM]	54%	-20	-4%
O=[N+]([O-])c1cccc2cn[nH]c12	-6%	11%	-28%	10%	-17	-3%
Cc1cccn2c(=O)c(/C=C(\C#N)C(=O)NC3CCS(=O)(=O)C3)c(Oc3ccc(F)cc3)nc12 (stereo unspecified)	.	20µM*	.	.	-2	.
O=C(CN1C2=NCCCN2c2ccccc21)c1cccc(Br)c1	4µM*	?	-97%[10 µM]	0%	6	-5%
Cc1cc2ncn(/N=C/c3ccc([N+](=O)[O-])s3)c2cc1C	21%	4%	1%[10 µM]	14%	-4	?
O=C(Nc1nnc(-c2ccccc2Cl)o1)c1ccc(S(=O)(=O)N2CCCCCC2)cc1	10µM*	-3%	-65%	-2%	12	-9%
c1ccc(-c2nnc(-c3ccccn3)nc2NC2CCCCC2)cc1	3.5µM*	-6%	-38%[10 µM]	9%	1	?
CCOc1ccc(N(CC(=O)Nc2cccc(Cl)c2)S(=O)(=O)c2c(C)noc2C)cc1	22µM*	5%	3%	1%	-1	-3%
Cc1ccsc1C1Nc2ccc3ncccc3c2C2=C1C(=O)CC(C)(C)C2 (stereo unspecified)	-18%[9.22 µM]	-14%	-51%[10 µM]	5%	-31*	5%
Cc1ccc(S(=O)(=O)Nc2ccc(C(=O)N3CCCC3)cc2)cc1	.	5%	.	.	.	.
CC[C@H](C)[C@H](NC(=O)[C@@H](NC(=O)[C@@H](NC(=O)[C@H](CCC(=O)O)NC(=O)[C@H](CCC(=O)O)NC(=O)[C@H](CCC(=O)O)NC(=O)[C@H](C)NC(=O)[C@@H](N)CC(C)C)C(C)C)C(C)C)C(=O)N[C@@H](CCCNC(=N)N)C(=O)N[C@@H](CO)C(=O)N[C@@H](C)C(=O)N[C@@H](CC(N)=O)C(=O)N[C@@H](Cc1ccccc1)C(=O)N[C@H](C(=O)N[C@@H](CC(=O)O)C(=O)N[C@@H](CC(N)=O)C(=O)O)[C@@H](C)O	.	18%	.	.	10	.
CN(C)c1oc(-c2ccc(COc3ccccc3)o2)nc1C#N	.	0%	.	.	.	.
COc1ccc(C2c3[nH]c4ccc(OC)cc4c3CCN2C(=O)Nc2ccccc2)cc1 (stereo unspecified)	.	20%	.	.	.	.
O=C1C(=O)c2ccccc2C(O)=C1CCCCl	-18%[9.22 µM]	-26%	-24%[10 µM]	0%	-50*	-16%
CCCc1cc(=O)n2nc(N3CCC(C(=O)NCc4ccco4)CC3)sc2n1	.	-28%	.	.	.	.
Cc1ccc(NC(=S)NCCSc2ccc(Cl)cc2)c(C)c1	6%	-12%	1.8µM*	7%	-6	-5%
COc1ccc(N(CC(=O)N2CCc3ccccc3C2)S(C)(=O)=O)cc1Cl	.	-20%	.	.	0	.
CCc1ccc(NC(=O)C2CCC(CNS(=O)(=O)c3ccc4c(c3)C(C)(C)C(=O)N4C)CC2)cc1 (stereo unspecified)	.	17%	.	.	.	.
COc1ccc(C(=O)OCCN2CCCCC2)cc1	5%	-2%	6%	3%	0	9%
CC(C)CCNc1nc2c(c(=O)n(Cc3cccc(F)c3)c(=O)n2C)n1C	25µM*	5%	-25%	-6%	-1	6%
SMILES	HttQ103 aggreg	VDR inhibitor	HTT cytoprotect	GoLoco inh red	Coupling enz	KDM4E inh
Nc1c(C(=O)Nc2ccc3c(c2)OCCO3)nnn1Cc1cccc(F)c1	.	10%	.	.	.	.
COc1ccc(N(Cc2ccccc2)N=O)cc1	.	-14%	.	.	-1	.
CN1C(=O)/C(=C2\SC(=S)N(C(CCC(=O)O)C(=O)O)C2=O)c2ccccc21 (stereo unspecified)	-17%	-24%	19%[10 µM]	-11%	-22	13µM*
COc1ccc(-c2nc3ccc([N+](=O)[O-])cc3[nH]2)cc1	?	-5%	2%[0.074 µM]	15%	-24	8%
CCOc1ccc(C2c3[nH]c4ccccc4c3CCN2C(=O)CSc2ccccc2)cc1 (stereo unspecified)	.	9%	.	.	.	.
COc1cccc(-n2nnc3c(=O)n(Cc4cccc(F)c4)cnc32)c1	-8%[9.22 µM]	-9%	-6%	8%	3	?
c1ccc(CSc2ccc(-c3cccs3)nn2)nc1	0.032µM*	-5%	-94%	6%	-4	-8%
Cc1[nH][nH]c(=O)c1C(c1ccc(-c2ccc(F)cc2)o1)c1c(C)[nH][nH]c1=O	21%[9.22 µM]	32µM*	-3%[10 µM]	0%	-37*	31%
N#Cc1ccc(C(=O)CN2CCN(c3ccccc3)CC2)cc1	.	3%	.	.	1	.
COc1ccc(NC(=O)CN2CCC(NC(=O)c3ccco3)CC2)c([N+](=O)[O-])c1	.	3%	.	.	1	.
CCn1nc(C)cc1C(=O)Sc1cccc(Br)c1	0%[9.22 µM]	?	-9%[10 µM]	2%	0	-2%
COC1=CC(=O)C(O)=C/C1=C\C=C\c1ccccc1	.	2.8µM*	.	-8%	-17	13µM*
Cc1ccc(OCCCCn2cnc3ccccc32)cc1	?	7%	-56%	3%	-8	-6%
CCC(=O)OCOc1ccc(/C=C2/CCC(CN(C)C)C2=O)cc1 (stereo unspecified)	.	10µM*	.	.	.	.
Cc1nnc(NC(=O)c2nc(SCc3ccccc3F)ncc2Cl)s1	.	5%	.	.	.	.
Oc1ccc(NCc2cccc(OCc3ccccc3)c2)cc1	-23%	?	-34%	-18%	-30*	4.5µM*
O=C1NCC(c2ccccc2)C1C(=O)N/N=C/c1ccc(Cl)s1 (stereo unspecified)	0.11µM*	5%	.	13%	2	-15%
NC(=N\N=Cc1ccccc1)/C(N)=N/N=Cc1ccccc1	.	-4%	.	.	.	.

Screening data as filed in PubChem BioAssay.
